Screening data (PubChem)
Rows were chosen to be rich in hits. Some 3.4% of all compounds tested hit in one or more screens of this group.
MITF primary: blocks human microphthalmia-associated transcription factor; O75030; AlphaScreen MITF homodimerization, bead proximity signal; inhibition, % at 2.6 µM; actives 0.91% (n = 650,000); AID 1259374; in the data active = inhibition above about 50%;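 note: 0% = vehicle wells with protein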
Target sequence (O75030 whole entry, looked up): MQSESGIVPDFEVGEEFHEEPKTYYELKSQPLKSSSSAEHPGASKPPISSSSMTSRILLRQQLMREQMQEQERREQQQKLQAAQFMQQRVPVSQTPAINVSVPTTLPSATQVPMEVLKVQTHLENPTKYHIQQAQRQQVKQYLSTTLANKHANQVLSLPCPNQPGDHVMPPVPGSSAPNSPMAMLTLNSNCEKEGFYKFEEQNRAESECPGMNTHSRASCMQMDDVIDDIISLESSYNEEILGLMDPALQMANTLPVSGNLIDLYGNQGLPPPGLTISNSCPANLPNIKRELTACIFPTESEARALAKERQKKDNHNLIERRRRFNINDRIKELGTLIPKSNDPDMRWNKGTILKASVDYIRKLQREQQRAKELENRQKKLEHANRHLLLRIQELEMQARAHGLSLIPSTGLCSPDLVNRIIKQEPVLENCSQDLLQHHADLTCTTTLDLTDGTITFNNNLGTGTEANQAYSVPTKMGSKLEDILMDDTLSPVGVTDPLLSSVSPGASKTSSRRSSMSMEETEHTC
GPR151 activ: activates the human receptor GPR151; Q8TDV0; PathHunter beta-arrestin GPR151 cells, luminescence; activation, % at 11.2 µM; actives 1% (n = 650,000); AID 1508602; in the data active = activation above about 4.9%;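 note: 0% = median of compound wells and 100% = cells with positive control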
FBW7 act: activators of human E3 ligase FBW7 | Q969H0 | AlphaScreen FBW7–phospho-cyclin E peptide binding, activator screen | normalized activity (activation), % at 26.1 µM | actives 0.13% (n = 650,000); in the data active = normalized activity above about 1.9%;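 note: purified mutant Fbw7 with reduced substrate affinity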
TEAD-YAP inh: TEAD-YAP interaction inhibition. actives 1.4% (n = 640,000). HEK-TIYL cells, TEAD-Gal4/YAP UAS-luciferase luminescence. inhibition, % at 9.12 µM. AID 1259422; in the data active = inhibition above about 32%;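 note: 0% = median of test compound wells and 100% = reference inhibitor wells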
* = called active by the depositor; ! = not active in a repeat.

SMILES	MITF primary	GPR151 activ	FBW7 act	TEAD-YAP inh
O=C1c2ccccc2C(=O)c2c1ccc(C(=O)OCC(=O)N1CCOCC1)c2[N+](=O)[O-]	58*	-1	0	2
COc1cccc(OC)c1OCCN1CCNCC1	3	0	0	-7
O=C1CCCC2=C1C(c1ccc(O)c(Br)c1)C1=C(CCCC1=O)O2	17	0	0	45*
CCCC1(C2CCN(C(=O)c3ccnn3C)CC2)NC(=O)N(CCc2cccs2)C1=O (stereo not given)	2	0	0	9
COc1ccc(/C=C2\SC(=O)N(CCCC(=O)Nc3ccc(C(=O)O)cc3)C2=O)cc1	14	-1	0	88*
CCOc1ccc(N(CC)c2nc(-c3ccc(OC)cc3)no2)cc1	-3	3	0	4
COc1cccc(/C=N/NC(=O)C(=O)Nc2cccc(C(F)(F)F)c2)c1O	6	1	-3	59*
CCc1ncc(CN2CCC(C(=O)Nc3ccc(Oc4cccnc4)cc3)CC2)cn1	-8	-1	1	9
COc1cc(Nc2nccn3c(-c4ccc(N(C)C)cc4)cnc23)cc(OC)c1OC	13	3	-1	55*
COc1ccc(C(O)C(=O)N[C@H]2CC[C@H](C(=O)Nc3ccc4[nH]ncc4c3)C2)cc1 (stereo not given in full)	5	-1	0	0
CCOc1cc2c(c([N+](=O)[O-])c1)NC(C(=O)O)C1CC=CC21 (stereo not given)	73*	-1	-1	13
CCN(CC)c1ccc(C2CC(c3ccc(C)cc3)=NN2C(=O)CCC(=O)O)cc1 (stereo not given)	-14	1	0	46*
O=C(CSc1ccc2nnc(-c3cccs3)n2n1)NCc1ccccc1	10	0	0	-2
COc1cccc(NC(=O)c2ccc(C)cc2Cl)c1	13	-3	0	67*
C=CCN(c1ccccc1)S(=O)(=O)c1ccc2[nH]cc(C(=O)N3CCC4(CC3)OCCO4)c(=O)c2c1	7	0	0	-3
CCCn1cc(-c2ccc(Nc3nccc(-c4cncc(N5CCOCC5)c4)n3)cc2)cn1	7	1	0	47*
O=C(Nc1ccccc1)c1cc2cc(Br)ccc2oc1=Nc1cccc(F)c1	12	-1	0	-14
COc1cc(C(=O)N2CCN(Cc3ccc(C(F)(F)F)cc3)CC2)cc(OC)c1OC	27	1	1	-2
COc1cc(NC(=O)c2cncc(-c3cccc(C(C)=O)c3)c2)cc(OC)c1OC	1	-1	0	59*
C=C(C)Cn1c(SCC(O)CCl)nc2c1c(=O)[nH]c(=O)n2C (stereo not given)	5	1	0	-12
Cc1ccc(CN(C)S(=O)(=O)c2ccc3ccccc3c2)cc1	-4	2	0	9
CCCC(=O)NC(=S)Nc1cccc([N+](=O)[O-])c1	-16	-1	0	4
CC(=O)N=C1SC2CS(=O)(=O)CC2N1CCc1ccccc1 (stereo not given)	-4	1	0	4
COc1ccc(/C=C2\C=C(c3ccccc3)N(c3cccc(Br)c3)C2=O)cc1Br	-4	0	0	-3
O=Cc1cccn1Cc1cccc2ccccc12	0	2	0	10
SMILES	MITF primary	GPR151 activ	FBW7 act	TEAD-YAP inh
CC(C)N1CCN(c2ncn(-c3ccc(Nc4ncc5ccc(-c6cnn(C)c6)c(Cl)c5n4)cc3)n2)CC1	-9	-1	0	90*
CN1C=CC(=C2C(=O)c3ccccc3C2=O)C=C1	4	-5	0	5
O=C(NNC(=S)Nc1ccccc1C(F)(F)F)c1ccc(Br)o1	-21	-2	0	-32
CC(=S)Nc1nc2ccc3ccccc3c2s1	-3	0	0	-16
CNC(=S)N1CCC(NC(=O)C(Cc2ccc(OC)cc2)NC(C)=O)CC1 (stereo not given)	5	3	2.4*	-15
CCC(C)NC(=O)CSc1nn2c(=O)c(C(C)(C)C)nnc2s1 (stereo not given)	-9	0	0	-5
OCCN1CCN(C(c2ccc(Cl)cc2)c2ccc3cccnc3c2O)CC1 (stereo not given)	21	0	0	74*
O=C(Nc1nc(CCC(=O)N2CCCCCC2)cs1)NC1CCCCC1	-2	2	0	41*
CC(=O)c1ccc(N=Nc2ccc(O)cc2)cc1	16	-8	0	99*
Cc1ccc(S(=O)(=O)N2CCn3cccc3C2c2ccc(F)cc2)cc1 (stereo not given)	3	0	0	-4
Cc1cc([N+](=O)[O-])nn1CC(=O)Nc1cccc(F)c1C#N	6	0	0	36*
COc1cc(OC)c2c(=O)c(-c3ccc4c(c3)OCO4)coc2c1	-6	0	0	-66
Cc1ccc2nc(/C(C#N)=C/c3ccccc3OC(=O)c3ccccc3)[nH]c2c1	12	-1	0	52*
Cc1nc(NCC2COc3ccccc3O2)c2c(C)c(C)sc2n1 (stereo not given)	-12	3	0	47*
COc1cccc(-c2ocnc2C(=O)Nc2ccc(N3CCC(C)CC3)c(C(N)=O)c2)c1	7	0	9.2*	-6
Cc1nc(N=Nc2ccc(S(=O)(=O)O)cc2S(=O)(=O)O)c(COP(=O)(O)O)c(C=O)c1O	75*!	1	0	3
CCOC(=O)C1=C(C)NC2=C(C(=O)CC(c3cccs3)C2)C1c1ccc(F)cc1 (stereo not given)	-3	2	0	70*
C/C(=N\NC(=O)C1COc2ccccc2O1)c1ccc(Br)cc1 (stereo not given)	-1	-1	1	38*
CC(=O)Oc1cc(OC(C)=O)c2c(=O)c(-c3ccc4c(c3)OCCCO4)coc2c1	3	-1	0	70*
COc1ccccc1N1CCN(C2CCCN(C(=O)CSC)C2)CC1 (stereo not given)	-1	3	0	-23
COc1cc(SC)ccc1C(=O)NCc1cccnc1	-17	1	0	-3
COC(=O)c1cn(NC(=O)c2ccccn2)c(=O)c2ccccc12	100*	-1	0	62*
O=C(NN1C(=O)/C(=C/c2ccc(O)cc2)SC1=S)c1cccc(O)c1	0	-1	0	-3
COc1cc(NC(=O)/C=C/c2ccc([N+](=O)[O-])cc2)c(C(=O)O)cc1OC	17	4	0	7
C=CCNC(=S)N/N=C(\C)c1ccccn1	60*	-3	-1	89*
Cn1c(SCC(=O)NCc2ccccc2)nnc1C(F)(F)F	10	1	0	2
O=C(c1ccccc1-c1ccccc1)N1CCN(c2ccccn2)CC1	19	-1	0	52*
COc1cc([N+](=O)[O-])cc2c1NC(c1ccc(C(=O)O)cc1)C1CC=CC21 (stereo not given)	75*	-1	0	7
COc1ccc(C(=O)c2ccc(Br)c([N+](=O)[O-])c2)cc1	35	0	0	64*
